In PubChem BioAssay AID1159580 (chemical genetic matrix, 2015):
Out of some 5,500 compounds screened, about 2,000 (36%) were called active. Inconclusive results (about 18%) are left out. Cut-off read from the data, not from the text of the source: active = normalized growth mostly below about 0.91 (no sharp cut-off); inconclusive = no clear call, values can overlap the other calls; inactive = mostly above about 0.92. Some of the results follow.

Assay: chemical genetic growth profiling, strain panel (AID 1159580);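 note: tested at 20 µM; growth read once vehicle control cultures reached saturation at 30 °C; 1 = growth at the plate median or of vehicle wells; lower values mean less growth of the strain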
Conditions: growth OD

Measured: normalized growth

C[C@]12C=CC(=O)C=C1CCC1C2C(=O)C[C@@]2(C)C1CC[C@]2(O)C(=O)CO (stereo partly specified)
inactive: S. cerevisiae deletion strains, locus YJR075W, strain HOC1, active compounds read low 0.985 | S. cerevisiae deletion strains, locus YKL009W, strain mrt4, active compounds read low 0.979 | S. cerevisiae deletion strains, locus YKL068W, active compounds read low 0.989 | S. cerevisiae deletion strains, locus YKL085W, strain MDH1 (second series), active compounds read low 0.998 | S. cerevisiae deletion strains, locus YKL085W, strain MDH1, active compounds read low 0.998 | S. cerevisiae deletion strains, locus YKL160W, strain elf1, active compounds read low 0.97 | S. cerevisiae deletion strains, locus YKL190W, strain CNB1, active compounds read low 0.989 | S. cerevisiae deletion strains, locus YKR001C, strain vps1, active compounds read low 0.995 | S. cerevisiae deletion strains, locus YKR026C, strain gcn3, active compounds read low 0.997 | S. cerevisiae deletion strains, locus YKR091W, strain srl3, active compounds read low 0.997 | S. cerevisiae deletion strains, locus YLL001W, strain dnm1, active compounds read low 0.955 | S. cerevisiae deletion strains, locus YLL026W, active compounds read low 0.986 | S. cerevisiae deletion strains, locus YLL041C, strain sdh2, active compounds read low 0.994 | S. cerevisiae deletion strains, locus YLR027C, strain aat2, active compounds read low 0.978 | S. cerevisiae deletion strains, locus YLR039C, strain RIC1, active compounds read low 0.993 | S. cerevisiae deletion strains, locus YLR058C, strain SHM2, active compounds read low 0.978 | S. cerevisiae deletion strains, locus YLR102C, strain apc9, active compounds read low 0.99 | S. cerevisiae deletion strains, locus YLR113W, strain HOG1, active compounds read low 1.03 | S. cerevisiae deletion strains, locus YLR221C, strain rsa3, active compounds read low 1.01 | S. cerevisiae deletion strains, locus YLR258W, strain gsy2, active compounds read low 1.02 | S. cerevisiae deletion strains, locus YLR262C, strain YPT6 (second series), active compounds read low 0.986 | S. cerevisiae deletion strains, locus YLR262C, strain YPT6, active compounds read low 0.968 | S. cerevisiae deletion strains, locus YLR268W, strain sec22, active compounds read low 1.05 | S. cerevisiae deletion strains, locus YLR320W, strain mms22, active compounds read low 0.985 | S. cerevisiae deletion strains, locus YLR330W, strain CHS5, active compounds read low 0.998 | S. cerevisiae deletion strains, locus YLR342W, strain FKS1 (second series), active compounds read low 1.01 | S. cerevisiae deletion strains, locus YLR342W, strain FKS1, active compounds read low 0.978 | S. cerevisiae deletion strains, locus YLR357W, strain rsc2, active compounds read low 0.992 | S. cerevisiae deletion strains, locus YLR370C, strain arc18, active compounds read low 0.994 | S. cerevisiae deletion strains, locus YLR371W, strain rom2, active compounds read low 0.974 | S. cerevisiae deletion strains, locus YLR384C, strain iki3, active compounds read low 0.985 | S. cerevisiae deletion strains, locus YLR418C, strain cdc73, active compounds read low 0.985 | S. cerevisiae deletion strains, locus YML016C, strain PPZ1, active compounds read low 0.991 | S. cerevisiae deletion strains, locus YML032C, strain rad52, active compounds read low 1.01 | S. cerevisiae deletion strains, locus YML120C, strain ndi1, active compounds read low 0.986 | S. cerevisiae deletion strains, locus YML124C, strain tub3, active compounds read low 0.983 | S. cerevisiae deletion strains, locus YMR058W, strain fet3, active compounds read low 0.996 | S. cerevisiae deletion strains, locus YMR078C, strain ctf18, active compounds read low 0.979 | S. cerevisiae deletion strains, locus YMR125W, strain sto1, active compounds read low 0.987 | S. cerevisiae deletion strains, locus YMR129W, active compounds read low 1 | S. cerevisiae deletion strains, locus YMR205C, strain PFK2, active compounds read low 0.988 | S. cerevisiae deletion strains, locus YMR223W, strain ubp8, active compounds read low 0.963 | S. cerevisiae deletion strains, locus YMR231W, strain pep5, active compounds read low 1.02 | S. cerevisiae deletion strains, locus YMR263W, strain SAP30, active compounds read low 0.992 | S. cerevisiae deletion strains, locus YMR307W, strain GAS1, active compounds read low 0.991 | S. cerevisiae deletion strains, locus YNL067W, strain RPL9B, active compounds read low 0.992 | S. cerevisiae deletion strains, locus YNL071W, strain lat1, active compounds read low 1.01 | S. cerevisiae deletion strains, locus YNL153C, strain GIM3, active compounds read low 0.99 | S. cerevisiae deletion strains, locus YNL183C, strain NPR1, active compounds read low 0.986 | S. cerevisiae deletion strains, locus YNL209W, strain ssb2, active compounds read low 1.01 | S. cerevisiae deletion strains, locus YNL233W, strain BNI4, active compounds read low 0.997 | S. cerevisiae deletion strains, locus YNL248C, strain rpa49, active compounds read low 1 | S. cerevisiae deletion strains, locus YNL250W, strain rad50, active compounds read low 0.981 | S. cerevisiae deletion strains, locus YNL271C, strain bni1, active compounds read low 0.999 | S. cerevisiae deletion strains, locus YNL298W, strain CLA4, active compounds read low 0.982 | S. cerevisiae deletion strains, locus YNL307C, strain MCK1, active compounds read low 0.998 | S. cerevisiae deletion strains, locus YNL322C, strain KRE1 (second series), active compounds read low 0.998 | S. cerevisiae deletion strains, locus YNL322C, strain KRE1, active compounds read low 0.994 | S. cerevisiae deletion strains, locus YNR049C, strain mso1, active compounds read low 0.999 | S. cerevisiae deletion strains, locus YNR052C, strain pop2, active compounds read low 0.995 | S. cerevisiae deletion strains, locus YOL006C, strain TOP1, active compounds read low 0.938 | S. cerevisiae deletion strains, locus YOL012C, strain htz1 0.891 | S. cerevisiae deletion strains, locus YOL147C, strain pex11, active compounds read low 0.999 | S. cerevisiae deletion strains, locus YOR001W, strain rrp6, active compounds read low 0.976 | S. cerevisiae deletion strains, locus YOR061W, strain CKA2, active compounds read low 0.963 | S. cerevisiae deletion strains, locus YOR069W, strain VPS5, active compounds read low 0.997 | S. cerevisiae deletion strains, locus YOR070C, strain gyp1, active compounds read low 1.01 | S. cerevisiae deletion strains, locus YOR080W, strain dia2, active compounds read low 0.992 | S. cerevisiae deletion strains, locus YOR083W, strain WHI5, active compounds read low 0.964 | S. cerevisiae deletion strains, locus YOR106W, strain vam3, active compounds read low 0.993 | S. cerevisiae deletion strains, locus YOR136W, strain idh2, active compounds read low 0.982 | S. cerevisiae deletion strains, locus YOR144C, strain elg1, active compounds read low 0.985 | S. cerevisiae deletion strains, locus YOR184W, strain ser1, active compounds read low 0.973 | S. cerevisiae deletion strains, locus YOR231W, strain MKK1, active compounds read low 1.01 | S. cerevisiae deletion strains, locus YOR265W, strain rbl2, active compounds read low 0.993 | S. cerevisiae deletion strains, locus YOR270C, strain vph1, active compounds read low 1.02 | S. cerevisiae deletion strains, locus YOR290C, strain snf2, active compounds read low 1.03 | S. cerevisiae deletion strains, locus YOR316C, strain cot1, active compounds read low 0.985 | S. cerevisiae deletion strains, locus YPL051W, strain arl3, active compounds read low 0.989 | S. cerevisiae deletion strains, locus YPL055C, strain LGE1, active compounds read low 0.94 | S. cerevisiae deletion strains, locus YPL078C, strain atp4, active compounds read low 0.955 | S. cerevisiae deletion strains, locus YPL106C, strain sse1, active compounds read low 1.01 | S. cerevisiae deletion strains, locus YPL240C, strain hsp82, active compounds read low 0.987 | S. cerevisiae deletion strains, locus YPL241C, strain CIN2, active compounds read low 0.997 | S. cerevisiae deletion strains, locus YPL256C, strain CLN2, active compounds read low 1.05 | S. cerevisiae deletion strains, locus YPR119W, strain clb2, active compounds read low 0.982 | S. cerevisiae deletion strains, locus YPR141C, strain kar3, active compounds read low 0.98 | S. cerevisiae deletion strains, locus YPR163C, strain tif3, active compounds read low 0.986 | S. cerevisiae deletion strains, locus YPR167C, strain met16, active compounds read low 0.996 | S. cerevisiae deletion strains, strain wtn01, active compounds read low 0.992 | S. cerevisiae strains, strain wild type, active compounds read low 0.986
